Measurements taken from paper PMC11062922 (Nature Chemical Biology, 2023).
Read-outs that look alike come from different tables or passages of the source.

Tested on: PRKD2
Conditions: read-out: apparent Kd, n = 1

Lestaurtinib
potency estimated from few doses (compound concentrations:100 nM and 1000 nM (sheet 'Lestaurtinib' of Supplementary Table 1),run:Lestaurtinib_02364_R3,Plate:MR002): 0.0454 µM | potency estimated from few doses (compound concentrations:100 nM and 1000 nM (sheet 'Lestaurtinib' of Supplementary Table 1),run:Lestaurtinib_02367_R2,Plate:MR003): 0.0435 µM | potency estimated from few doses (compound concentrations:100 nM and 1000 nM (sheet 'Lestaurtinib' of Supplementary Table 1),run:Lestaurtinib_02367_R3,Plate:MR003): 0.0443 µM | potency estimated from few doses (compound concentrations:100 nM and 1000 nM (sheet 'Lestaurtinib' of Supplementary Table 1),run:Lestaurtinib_02381_R1,Plate:MR004): 0.0501 µM | potency estimated from few doses (compound concentrations:100 nM and 1000 nM (sheet 'Lestaurtinib' of Supplementary Table 1),run:Lestaurtinib_02381_R2,Plate:MR004): 0.0544 µM | potency estimated from few doses (compound concentrations:100 nM and 1000 nM (sheet 'Lestaurtinib' of Supplementary Table 1),run:Lestaurtinib_02381_R3,Plate:MR004): 0.0415 µM | potency estimated from few doses (compound concentrations:100 nM and 1000 nM (sheet 'Lestaurtinib' of Supplementary Table 1),run:Lestaurtinib_02407_R2,Plate:MR005): 0.0511 µM | potency estimated from few doses (compound concentrations:100 nM and 1000 nM (sheet 'Lestaurtinib' of Supplementary Table 1),run:Lestaurtinib_02407_R3,Plate:MR005): 0.0458 µM | potency estimated from few doses (compound concentrations:100 nM and 1000 nM (sheet 'Lestaurtinib' of Supplementary Table 1),run:Lestaurtinib_02422_R1,Plate:MR006): 0.0409 µM | potency estimated from few doses (compound concentrations:100 nM and 1000 nM (sheet 'Lestaurtinib' of Supplementary Table 1),run:Lestaurtinib_02422_R2,Plate:MR006): 0.024 µM | potency estimated from few doses (compound concentrations:100 nM and 1000 nM (sheet 'Lestaurtinib' of Supplementary Table 1),run:Lestaurtinib_02422_R3,Plate:MR006): 0.041 µM | potency estimated from few doses (compound concentrations:100 nM and 1000 nM (sheet 'Lestaurtinib' of Supplementary Table 1),run:Lestaurtinib_02437_R1,Plate:MR007): 0.0452 µM | potency estimated from few doses (compound concentrations:100 nM and 1000 nM (sheet 'Lestaurtinib' of Supplementary Table 1),run:Lestaurtinib_02437_R2,Plate:MR007): 0.0746 µM | potency estimated from few doses (compound concentrations:100 nM and 1000 nM (sheet 'Lestaurtinib' of Supplementary Table 1),run:Lestaurtinib_02437_R3,Plate:MR007): 0.00314 µM | potency estimated from few doses (compound concentrations:100 nM and 1000 nM (sheet 'Lestaurtinib' of Supplementary Table 1),run:Lestaurtinib_02438_R1,Plate:MR008): 0.0454 µM | potency estimated from few doses (compound concentrations:100 nM and 1000 nM (sheet 'Lestaurtinib' of Supplementary Table 1),run:Lestaurtinib_02438_R2,Plate:MR008): 0.051 µM | potency estimated from few doses (compound concentrations:100 nM and 1000 nM (sheet 'Lestaurtinib' of Supplementary Table 1),run:Lestaurtinib_02438_R3,Plate:MR008): 0.0317 µM | potency estimated from few doses (compound concentrations:100 nM and 1000 nM (sheet 'Lestaurtinib' of Supplementary Table 1),run:Lestaurtinib_02443_R2,Plate:MR009): 0.0432 µM | potency estimated from few doses (compound concentrations:100 nM and 1000 nM (sheet 'Lestaurtinib' of Supplementary Table 1),run:Lestaurtinib_02473_R3,Plate:MR010): 0.0389 µM | potency estimated from few doses (compound concentrations:100 nM and 1000 nM (sheet 'Lestaurtinib' of Supplementary Table 1),run:Lestaurtinib_02482_R2,Plate:MR011): 0.0504 µM | potency estimated from few doses (compound concentrations:100 nM and 1000 nM (sheet 'Lestaurtinib' of Supplementary Table 1),run:Lestaurtinib_02482_R3,Plate:MR011): 0.0422 µM | potency estimated from few doses (compound concentrations:100 nM and 1000 nM (sheet 'Lestaurtinib' of Supplementary Table 1),run:Lestaurtinib_02487_R2,Plate:MR012): 0.0401 µM | potency estimated from few doses (compound concentrations:100 nM and 1000 nM (sheet 'Lestaurtinib' of Supplementary Table 1),run:Lestaurtinib_02487_R3,Plate:MR012): 0.0674 µM | potency estimated from few doses (compound concentrations:100 nM and 1000 nM (sheet 'Lestaurtinib' of Supplementary Table 1),run:Lestaurtinib_02496_R1,Plate:MR013): 0.0474 µM | potency estimated from few doses (compound concentrations:100 nM and 1000 nM (sheet 'Lestaurtinib' of Supplementary Table 1),run:Lestaurtinib_02496_R2,Plate:MR013): 0.0581 µM | potency estimated from few doses (compound concentrations:100 nM and 1000 nM (sheet 'Lestaurtinib' of Supplementary Table 1),run:Lestaurtinib_02496_R3,Plate:MR013): 0.0505 µM | potency estimated from few doses (compound concentrations:100 nM and 1000 nM (sheet 'Lestaurtinib' of Supplementary Table 1),run:Lestaurtinib_02566_R1,Plate:MR014): 0.0672 µM | potency estimated from few doses (compound concentrations:100 nM and 1000 nM (sheet 'Lestaurtinib' of Supplementary Table 1),run:Lestaurtinib_02566_R2,Plate:MR014): 0.0394 µM | potency estimated from few doses (compound concentrations:100 nM and 1000 nM (sheet 'Lestaurtinib' of Supplementary Table 1),run:Lestaurtinib_02566_R3,Plate:MR014): 0.0465 µM | potency estimated from few doses (compound concentrations:100 nM and 1000 nM (sheet 'Lestaurtinib' of Supplementary Table 1),run:Lestaurtinib_02572_R1,Plate:MR015): 0.0381 µM | potency estimated from few doses (compound concentrations:100 nM and 1000 nM (sheet 'Lestaurtinib' of Supplementary Table 1),run:Lestaurtinib_02572_R2,Plate:MR015): 0.052 µM | potency estimated from few doses (compound concentrations:100 nM and 1000 nM (sheet 'Lestaurtinib' of Supplementary Table 1),run:Lestaurtinib_02572_R3,Plate:MR015): 0.0825 µM | potency estimated from few doses (compound concentrations:100 nM and 1000 nM (sheet 'Lestaurtinib' of Supplementary Table 1),run:Lestaurtinib_02577_R3,Plate:MR016): 0.0358 µM | potency estimated from few doses (compound concentrations:100 nM and 1000 nM (sheet 'Lestaurtinib' of Supplementary Table 1),run:Lestaurtinib_02584_R1,Plate:MR017): 0.0507 µM | potency estimated from few doses (compound concentrations:100 nM and 1000 nM (sheet 'Lestaurtinib' of Supplementary Table 1),run:Lestaurtinib_02584_R3,Plate:MR017): 0.033 µM | potency estimated from few doses (compound concentrations:100 nM and 1000 nM (sheet 'Lestaurtinib' of Supplementary Table 1),run:Lestaurtinib_02601_R2,Plate:MR018): 0.0547 µM | potency estimated from few doses (compound concentrations:100 nM and 1000 nM (sheet 'Lestaurtinib' of Supplementary Table 1),run:Lestaurtinib_02601_R3,Plate:MR018): 0.0507 µM | potency estimated from few doses (compound concentrations:100 nM and 1000 nM (sheet 'Lestaurtinib' of Supplementary Table 1),run:Lestaurtinib_02606_R1,Plate:MR019): 0.0417 µM | potency estimated from few doses (compound concentrations:100 nM and 1000 nM (sheet 'Lestaurtinib' of Supplementary Table 1),run:Lestaurtinib_02624_R1,Plate:MR020): 0.0528 µM | potency estimated from few doses (compound concentrations:100 nM and 1000 nM (sheet 'Lestaurtinib' of Supplementary Table 1),run:Lestaurtinib_02624_R3,Plate:MR020): 0.0379 µM | potency estimated from few doses (compound concentrations:100 nM and 1000 nM (sheet 'Lestaurtinib' of Supplementary Table 1),run:Lestaurtinib_02724_R1,Plate:MR021): 0.0394 µM | potency estimated from few doses (compound concentrations:100 nM and 1000 nM (sheet 'Lestaurtinib' of Supplementary Table 1),run:Lestaurtinib_02724_R2,Plate:MR021): 0.0508 µM | potency estimated from few doses (compound concentrations:100 nM and 1000 nM (sheet 'Lestaurtinib' of Supplementary Table 1),run:Lestaurtinib_02724_R3,Plate:MR021): 0.0447 µM
